According to PubChem BioAssay (EPA / NIEHS):
Records with an inconclusive call do not appear. Activity calls are given as the source filed them. Rule for the calls: active = hit-call score of the fitted dose curve at least 0.9, where 1 is the maximum; inconclusive = response in the unintended direction; inactive = score below 0.9.

Target: Oxysterols receptor LXR-alpha (Homo sapiens) (UniProt Q13133)
Test: ATG_LXRa_TRANS: Attagene TRANS-FACTORIAL HepG2 Assay for human Liver X Receptor alpha (LXRa) (AID 2282980)
Conditions: HepG2 Attagene TRANS reporter, LXRa transactivation
How it was run: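 In this multiplexed TRANS system, compounds act on HepG2 cells carrying GAL4-UAS reporter units and a receptor-GAL4 fusion for 24 h. Induced reporter RNA is amplified, fluorescently labelled and sized by capillary electrophoresis, with DMSO as baseline.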

Sequence of Oxysterols receptor LXR-alpha (Homo sapiens) (Q13133 whole entry, looked up): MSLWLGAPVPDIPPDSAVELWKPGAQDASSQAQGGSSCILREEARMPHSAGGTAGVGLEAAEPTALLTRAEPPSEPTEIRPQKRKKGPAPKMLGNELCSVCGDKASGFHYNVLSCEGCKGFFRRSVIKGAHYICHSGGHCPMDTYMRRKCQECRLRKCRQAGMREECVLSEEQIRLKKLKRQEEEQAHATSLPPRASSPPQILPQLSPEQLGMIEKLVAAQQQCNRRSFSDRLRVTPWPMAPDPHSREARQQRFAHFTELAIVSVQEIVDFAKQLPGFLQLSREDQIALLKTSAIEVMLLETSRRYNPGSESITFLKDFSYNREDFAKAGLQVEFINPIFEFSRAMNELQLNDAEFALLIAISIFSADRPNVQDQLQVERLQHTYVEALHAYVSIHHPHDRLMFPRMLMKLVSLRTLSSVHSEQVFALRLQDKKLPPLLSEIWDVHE

Structure (SMILES) | outcome
CCN(N=O)C(N)=O | inactive
CCOP(=O)(OCC)SCCSCC | inactive
Brc1ccc(Br)cc1 | inactive
C=C(C)[C@@H]1CC=C(C=O)CC1 | inactive
CCOc1cc(C=O)ccc1O | inactive
CCCCCCCCBr | inactive
CN(C)c1ccc(N=O)cc1 | inactive
O=[N+]([O-])c1c2ccccc2cc2ccccc12 | inactive
CCCSP(=S)(OCC)Oc1ccc(Cl)cc1Cl (configuration not stated) | inactive
C=CC(F)(C(F)(F)F)C(F)(F)C(F)(F)F (configuration not stated) | inactive
OCCCCO | inactive
CNC(=O)N(C)c1nc2ccccc2s1 | inactive
Nc1ccc(Br)cc1 | inactive
Cc1cc(Cl)ccc1N | inactive
O=C(Cl)OCCOCCOC(=O)Cl | inactive
CC(F)(F)CC(F)(F)F | inactive
COc1ccc([N+](=O)[O-])cc1O | inactive
OC[C@@H](O)[C@H]1O[C@@H]2O[C@H](C(Cl)(Cl)Cl)O[C@@H]2[C@H]1O | inactive
C=CCOC(F)(C(F)(F)F)C(F)(F)F | inactive
O=[N+]([O-])c1cc([As](=O)(O)O)ccc1O | inactive
CCOC(=O)C(SP(=S)(OC)OC)c1ccccc1 (configuration not stated) | inactive
CS(=O)(=O)c1ccc(C(=O)C2C(=O)CCCC2=O)c(Cl)c1COCC(F)(F)F | inactive

Target: Oxysterols receptor LXR-beta (Homo sapiens) (UniProt P55055)
Test: ATG_LXRb_TRANS: Attagene TRANS-FACTORIAL HepG2 Assay for human Liver X Receptor beta (LXRb) (AID 2282981)
Conditions: HepG2 Attagene TRANS GAL4-LXRb reporter, mRNA
How it was run: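 Transient transfection HepG2 (multiplexed RTUs, GAL4-UAS); NR-Gal4 chimera; 24 h exposure; RNA → RT-PCR → 6-FAM primer extension → HpaI → CE; increase vs DMSO.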

Sequence of Oxysterols receptor LXR-beta (Homo sapiens) (P55055 whole entry, looked up): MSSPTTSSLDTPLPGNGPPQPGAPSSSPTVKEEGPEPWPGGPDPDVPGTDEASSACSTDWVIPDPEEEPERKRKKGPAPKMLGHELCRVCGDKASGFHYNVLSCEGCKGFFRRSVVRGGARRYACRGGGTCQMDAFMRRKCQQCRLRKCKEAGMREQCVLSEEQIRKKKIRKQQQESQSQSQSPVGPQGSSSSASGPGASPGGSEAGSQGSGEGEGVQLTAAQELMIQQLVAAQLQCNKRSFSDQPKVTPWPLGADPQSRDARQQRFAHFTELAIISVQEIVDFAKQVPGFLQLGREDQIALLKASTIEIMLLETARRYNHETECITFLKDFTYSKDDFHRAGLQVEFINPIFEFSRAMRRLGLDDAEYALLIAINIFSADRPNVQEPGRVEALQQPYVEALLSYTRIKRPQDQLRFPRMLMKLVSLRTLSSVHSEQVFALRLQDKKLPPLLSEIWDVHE

Structure (SMILES) | outcome | AC50
N#Cc1ccncc1 | inactive | –
C=CC(F)(C(F)(F)F)C(F)(F)C(F)(F)F (configuration not stated) | inactive | –
OCCCCO | inactive | –
N#Cc1ccccc1Cl | inactive | –
Nc1ccc(Br)cc1 | inactive | –
Clc1cccc(Cl)c1Cl | inactive | –
C=CCc1ccccc1O | inactive | –
O=[N+]([O-])c1cc([As](=O)(O)O)ccc1O | inactive | –
CCOC(=O)C(SP(=S)(OC)OC)c1ccccc1 (configuration not stated) | inactive | –
Cc1ccc(CCl)cc1 | inactive | –
CS(=O)(=O)c1ccc(C(=O)C2C(=O)CCCC2=O)c(Cl)c1COCC(F)(F)F | inactive | –

Target: Hepatocyte nuclear factor 4-alpha (Homo sapiens) (UniProt P41235)
Test: ATG_HNF4a_TRANS: Attagene TRANS-FACTORIAL HepG2 Assay for human Hepatocyte Nuclear Factor 4 alpha (HNF4a) (AID 2282982)
Conditions: HepG2 HNF4a transactivation reporter, mRNA readout
How it was run: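 Readout is fluorescent reporter-transcript fragments resolved by capillary electrophoresis after RT-PCR from HepG2 cells dosed for 24 h. Cells carried transfected GAL4-UAS reporter constructs measuring exogenous NR-GAL4 chimera activity; DMSO served as baseline.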

Sequence of Hepatocyte nuclear factor 4-alpha (Homo sapiens) (P41235 whole entry, looked up): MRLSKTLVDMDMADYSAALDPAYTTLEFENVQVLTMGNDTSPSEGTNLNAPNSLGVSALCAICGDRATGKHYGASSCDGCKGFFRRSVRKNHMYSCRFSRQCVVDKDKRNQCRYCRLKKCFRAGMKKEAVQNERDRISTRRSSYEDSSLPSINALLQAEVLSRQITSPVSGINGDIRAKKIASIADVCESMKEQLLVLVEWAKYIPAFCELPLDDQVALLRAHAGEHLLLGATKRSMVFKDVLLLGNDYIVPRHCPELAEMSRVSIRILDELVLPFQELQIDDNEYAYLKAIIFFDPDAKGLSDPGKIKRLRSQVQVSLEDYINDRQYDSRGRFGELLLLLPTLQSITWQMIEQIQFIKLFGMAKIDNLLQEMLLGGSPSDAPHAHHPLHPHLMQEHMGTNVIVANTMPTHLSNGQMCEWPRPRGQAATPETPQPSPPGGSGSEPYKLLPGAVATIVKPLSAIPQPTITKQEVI

Structure (SMILES) | outcome | AC50
CCN(N=O)C(N)=O | inactive | –
Brc1ccc(Br)cc1 | inactive | –
CCOc1cc(C=O)ccc1O | inactive | –
CCCCCCCCBr | inactive | –
N#Cc1ccncc1 | inactive | –
CN(C)c1ccc(N=O)cc1 | inactive | –
FC(F)OCC(F)(F)C(F)(F)F | inactive | –
C=CC(=O)OCC(COC(=O)C=C)(COC(=O)C=C)COC(=O)C=C | – | 44.6 µM (active)
CC(C)[C@H](C(=O)OC(C#N)c1cccc(Oc2ccccc2)c1)c1ccc(OC(F)F)cc1 (some centres not stated) | inactive | –
CN(N=O)C(N)=O | inactive | –
O=[N+]([O-])c1c2ccccc2cc2ccccc12 | inactive | –
CCOC(=O)CCN(SN(C)C(=O)Oc1cccc2c1OC(C)(C)C2)C(C)C | inactive | –
C=CC(F)(C(F)(F)F)C(F)(F)C(F)(F)F (configuration not stated) | inactive | –
Nc1ccc(Br)cc1 | inactive | –
O=c1oc2ccccc2c(O)c1C(CC(O)c1ccc(-c2ccc(Br)cc2)cc1)c1ccccc1 (configuration not stated) | inactive | –
CC(F)(F)CC(F)(F)F | inactive | –
Clc1cccc(Cl)c1Cl | inactive | –
Cc1cc(C(C)(C)c2ccc(O)c(C)c2)ccc1O | inactive | –
C=CCOC(F)(C(F)(F)F)C(F)(F)F | inactive | –
CC(=O)CN(CC(C)=O)N=O | inactive | –
C=CCc1ccccc1O | inactive | –
CCC(C)(C#N)N=NC(C)(C#N)CC (configuration not stated) | inactive | –
Cc1ccc(CCl)cc1 | inactive | –
